We go through 8 compounds from PubChem BioAssay (NCI).

Among the test systems are K-562 leukemia; MALME-3M melanoma; MDA-MB-231 breast; RXF 393 renal; SF-268 CNS; SF-295 CNS; SF-539 CNS; UACC-257 melanoma; HCT-15 colon; HT29 colon; SNB-75 CNS; SNB-19 CNS; U251 CNS; PC-3 prostate; SK-MEL-5 melanoma; UACC-62 melanoma; LOX IMVI melanoma; SK-MEL-28 melanoma; SK-MEL-2 melanoma; M14 melanoma.
Assay in all cases: NCI-60 one-dose screen, 48 h (100 = growth as untreated, 0 = no growth, -100 = all killed)
Holding throughout (conditions): 10 µM unless noted

This is part of a sample that, as a whole, favours compounds with a hit. Of some 83,000 tested, about 20% had one in any assay.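 How to read the values: 0–100, growth inhibition (40 = 60% inhibited); 0, no net growth; -100 to 0, cell death (-40 = 40% of starting cells died; -100 = all dead).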 Values without a mark were called inactive. Calls of active or inactive are those of the source. The calls were made as follows: active = growth percent below 10; inactive = the rest.

As for `COc1ccc(-c2nn3c(-c4ccccc4F)nnc3s2)cc1`, the growth in the test with K-562 leukemia was 18.7%; with MALME-3M melanoma it was 66.1%; in the test with MDA-MB-231 breast, 41.1%; with RXF 393 renal, 68.4%; in the test on SF-268 CNS it was 74.2%; in the test on SF-295 CNS, 58.5%. The growth was 59.3% with SF-539 CNS; 86.4% in the test with UACC-257 melanoma; 31.5% with HCT-15 colon; 39.3% with HT29 colon; 66.3% with SNB-75 CNS; 73.2% with SNB-19 CNS. Also, the growth with U251 CNS is 55.7%; in the test with PC-3 prostate, 83.1%; in the test on SK-MEL-5 melanoma, 64.4%; in the test on UACC-62 melanoma, 51.1%; in the test on LOX IMVI melanoma it was 60.3%; in the test on SK-MEL-28 melanoma, 59.4%. The growth with SK-MEL-2 melanoma was 30.5%.

As for `CN(C)S(=O)(=O)c1oc(-c2ccccc2)nc1C#N`, the growth in the test on K-562 leukemia is 5.64% (active); in the test on MALME-3M melanoma, -23.6% (active); with MDA-MB-231 breast it was 52.2%; with RXF 393 renal, 39%; in the test with SF-268 CNS, 116%; in the test with SF-295 CNS, 99.3%. In addition, the growth with SF-539 CNS is 84.4%; with UACC-257 melanoma, 103%; in the test on HCT-15 colon it was -11.6% (active); in the test with HT29 colon it was 35.1%; in the test on SNB-75 CNS, 96.1%; in the test on SNB-19 CNS, 96.1%. Further, the growth was 88.8% in the test with U251 CNS; 88.7% with PC-3 prostate; 93.1% in the test with SK-MEL-5 melanoma; 97.9% in the test on UACC-62 melanoma; -80.7% (active) in the test with LOX IMVI melanoma; 87.8% with SK-MEL-28 melanoma. Moreover, in the test on SK-MEL-2 melanoma, the growth is 110%.

Turning to `CCCC(=O)NC(c1ccc2c(c1)OC(F)(F)O2)c1cc(C)c2cccnc2c1O` (centres undefined), the growth with K-562 leukemia was 15.9%; in the test with MALME-3M melanoma, 14.4%; in the test on MDA-MB-231 breast, 34.8%; with RXF 393 renal, 55.4%; with SF-268 CNS, 18.7%; in the test on SF-295 CNS, 20.9%. For the same compound, the growth was 8.69% (active) in the test on SF-539 CNS; 3.17% (active) with UACC-257 melanoma; -11.5% (active) with M14 melanoma; 39.3% in the test with HCT-15 colon; 32.3% in the test with HT29 colon; 22.5% with SNB-19 CNS. Further, the growth was 14.8% with U251 CNS; 36.6% in the test with PC-3 prostate; -31.2% (active) in the test on SK-MEL-5 melanoma; -16.7% (active) with UACC-62 melanoma; 21.1% with LOX IMVI melanoma; 17.1% with SK-MEL-28 melanoma. Besides, the growth in the test on SK-MEL-2 melanoma is 40.2%.

For `CC(C)(C)Nc1nc2c(OCCc3ccccc3)cccn2c1-c1ccccc1Cl`, the growth was 0.922% (active) in the test on K-562 leukemia; -32% (active) with MALME-3M melanoma; -32.6% (active) in the test with MDA-MB-231 breast; -43.6% (active) in the test with RXF 393 renal; 22.9% in the test with SF-268 CNS; -56.8% (active) with SF-295 CNS. In addition, the growth in the test with SF-539 CNS was -74.7% (active); in the test on UACC-257 melanoma it was 1.9% (active); in the test with M14 melanoma, 0.193% (active); in the test on HCT-15 colon, -72.1% (active); in the test on HT29 colon, -47.3% (active); in the test on SNB-19 CNS, 18.4%. The growth in the test with U251 CNS is -44.7% (active); with PC-3 prostate, -40% (active); with SK-MEL-5 melanoma, -92.5% (active); in the test on UACC-62 melanoma it was -42.1% (active); in the test with LOX IMVI melanoma, -96% (active); with SK-MEL-2 melanoma, -76.2% (active).

Regarding `Cc1nc2cnc(N)c(C#Cc3cncc(C(=O)Nc4ccc(Cl)c(C(F)(F)F)c4)c3)c2nc1C`, the growth in the test with K-562 leukemia was -15% (active); in the test on MALME-3M melanoma, 39.9%; in the test on MDA-MB-231 breast, 7.63% (active); in the test with RXF 393 renal, -18% (active); in the test with SF-268 CNS, 52.6%; in the test with SF-295 CNS it was 88.5%. Besides, the growth with SF-539 CNS is -12.9% (active); in the test on UACC-257 melanoma it was 77.7%; in the test with M14 melanoma it was 29.9%; with HCT-15 colon, 52.6%; in the test with HT29 colon, 31.5%; in the test on SNB-19 CNS it was 90%. The growth is 85.3% in the test with PC-3 prostate; 86.9% with SK-MEL-5 melanoma; 39.7% with UACC-62 melanoma; -77.4% (active) with LOX IMVI melanoma; 44.4% with SK-MEL-28 melanoma; 14.4% in the test on SK-MEL-2 melanoma.

For the compound `COC(=O)C(Cc1ccccc1)NS(=O)(=O)/N=C1\NC(=O)NC1=C(Cl)Cl` (centres undefined), the growth is 91.8% with K-562 leukemia; 94.8% in the test with MALME-3M melanoma; 101% in the test with MDA-MB-231 breast; 119% in the test on RXF 393 renal; 82.9% in the test on SF-268 CNS; 99.5% with SF-295 CNS. For the same compound, the growth is 54% with SF-539 CNS; 91% in the test on UACC-257 melanoma; 92.9% in the test with M14 melanoma; 99.5% in the test with HCT-15 colon; 127% with HT29 colon; 94.2% with SNB-19 CNS. In addition, the growth was 106% in the test with U251 CNS; 90% in the test with PC-3 prostate; 98.1% with SK-MEL-5 melanoma; 78.8% in the test with UACC-62 melanoma; 102% in the test with SK-MEL-28 melanoma; 60.3% in the test with SK-MEL-2 melanoma.

`Cc1nc(-c2cc3ccccc3oc2=O)ccc1C(=O)/C=C/c1ccccn1`: the growth is 7.22% (active) in the test with K-562 leukemia; 88.3% with MALME-3M melanoma; 12.8% in the test on MDA-MB-231 breast; 32.3% in the test with RXF 393 renal; 78.5% in the test with SF-268 CNS; 71.1% with SF-295 CNS. Besides, the growth was 2.25% (active) with SF-539 CNS; 101% in the test with UACC-257 melanoma; 80.2% in the test on M14 melanoma; -33.3% (active) in the test with HCT-15 colon; 2.1% (active) in the test with HT29 colon; 71.6% in the test with SNB-19 CNS. For the same compound, the growth was 8% (active) in the test with U251 CNS; 68.2% in the test on PC-3 prostate; 95.9% in the test on SK-MEL-5 melanoma; 71.1% in the test with UACC-62 melanoma; -84.5% (active) in the test with LOX IMVI melanoma; 95.1% in the test with SK-MEL-28 melanoma. Moreover, the growth in the test on SK-MEL-2 melanoma was 108%.

For `Nc1cc(-c2c[nH]c3ccc(F)cc23)nc2cc(-c3c[nH]c4ccc(F)cc34)nn12`, the growth is 0.113% (active) in the test on K-562 leukemia; 94.9% in the test with MALME-3M melanoma; 70.6% with MDA-MB-231 breast; 128% in the test on RXF 393 renal; 91.8% in the test on SF-268 CNS; 85.4% in the test with SF-295 CNS. For the same compound, the growth in the test with SF-539 CNS is 87.4%; in the test with UACC-257 melanoma, 116%; with HCT-15 colon, 31%; in the test with HT29 colon it was -60.9% (active); with SNB-75 CNS, 79%; in the test on SNB-19 CNS, 106%. Besides, the growth in the test on U251 CNS is 3.43% (active); in the test on PC-3 prostate, 78.8%; with SK-MEL-5 melanoma it was 92.8%; in the test with UACC-62 melanoma, 104%; with LOX IMVI melanoma, -18.8% (active); with SK-MEL-28 melanoma, 109%. Moreover, the growth with SK-MEL-2 melanoma is 116%.
